Screening results deposited in PubChem BioAssay by Sanford-Burnham Center for Chemical Genomics.
Mac1 fbg inh = blocks human CD11b/CD18 adhesion to fibrinogen; P05107+P11215; K562 CD11b/CD18 adhesion to fibrinogen, ATPlite luminescence; Mn2+ added to activate the integrin; inhibition, % at 10 µM; 0.54% of 93,000 active; AID 1497;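 active = primary inhibition of 50% or more at 10 µM, then 40% or more on retest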
HePTP inh = inhibitors of human HePTP phosphatase; recombinant HePTP phosphatase activity, OD absorbance; inhibition, % at 20 µM; 0.64% of 110,000 active; in the data active = inhibition above about 50%;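 also: plate controls were vehicle for no effect and reference inhibitor for full effect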
Target sequence (P35236 whole entry, looked up): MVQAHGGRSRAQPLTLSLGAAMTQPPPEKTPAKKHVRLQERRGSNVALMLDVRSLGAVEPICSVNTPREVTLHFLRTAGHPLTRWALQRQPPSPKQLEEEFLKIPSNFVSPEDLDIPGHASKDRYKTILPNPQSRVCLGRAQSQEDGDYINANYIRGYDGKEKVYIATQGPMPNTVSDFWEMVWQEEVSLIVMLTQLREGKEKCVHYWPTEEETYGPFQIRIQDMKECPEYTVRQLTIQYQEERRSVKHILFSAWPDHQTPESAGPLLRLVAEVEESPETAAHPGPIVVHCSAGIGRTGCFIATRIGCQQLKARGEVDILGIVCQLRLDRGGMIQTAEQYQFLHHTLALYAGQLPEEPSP
PLAP act = activates human placental alkaline phosphatase. P05187. purified PLAP enzyme, luminescent substrate read-out; hits give high values. activation fold at 20 µM. 1.2% of 96,000 active; in the data active = activation fold above about 2
Mac1 fbg enh = enhancers of human CD11b/CD18 binding to fibrinogen; P05107+P11215; K562 CD11b/CD18 adhesion to fibrinogen, ATPlite luminescence; activation, % at 10 µM; 0.07% of 93,000 active;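 active = 10 µM primary screen giving 50% or more activity, confirmed by 40% or more on retest at that dose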
Numbers without * were called inactive; . = no result given. Most compounds without a hit are left out; they make up all but 1.5% or so of the library.

SMILES | Mac1 fbg inh | HePTP inh | PLAP act | Mac1 fbg enh
Cc1onc(-c2ccccc2Cl)c1C(=O)N1CCN(c2ccccc2F)CC1 | . | 104* | . | .
COC(=O)c1cc(NC(=O)c2ccc3c(c2)OCO3)cc(C(=O)OC)c1 | . | -3 | . | .
COc1cc(C2NC(=S)NC(C)=C2C(=O)Nc2ccc(Br)cc2)cc(OC)c1OC (centres undefined) | . | -7 | . | .
Cn1nc(C(C)(C)C)cc1C(=O)NCc1ccc(N2CCCC2=O)cc1 | 84* | 10 | 1.1 | -6
CC1=C(C#N)c2nc(N)c(C#N)c(C)c2/C1=C/c1ccc(-c2ccccc2[N+](=O)[O-])o1 | . | 81* | . | .
Cc1cccn2cc(CNS(=O)(=O)c3cccc(F)c3)nc12 | -26 | . | 2.3* | 0
CCOC(=O)c1c(NC(=O)CNCc2ccccc2)sc2c1CCCCC2 | . | 0 | . | .
CC(=O)Nc1ccc2c(c1)C1C=CCC1C(c1ccccc1[N+](=O)[O-])N2 (centres undefined) | . | 14 | . | .
c1ccc2nc3c(cc(N4CCOCC4)c4ccccc43)nc2c1 | . | 1 | . | .
Cc1ccc(-n2[nH]c(=O)c(/C=C3\C=Nc4ccccc43)c2O)cc1 | . | 94* | . | .
Cc1c(Cl)cccc1NC(=S)NNc1ncc(C(F)(F)F)cc1Cl | 90* | . | 1.1 | -10
Cc1ccc2nc(SCC(=O)c3cc(C)n(C)c3C)[nH]c2c1 | -4 | . | 1.1 | -4
O=C1NC(=S)N/C1=C/c1ccc(OCc2cccc(C(=O)O)c2)cc1 | . | 103* | . | .
CCCCOC(=O)c1ccc(NS(=O)(=O)c2cc(-c3nnnn3CC)ccc2OC)cc1 | -6 | -11 | 2.2* | -2
COc1ccc(CCN2C(=O)CSC2c2ccc([N+](=O)[O-])cc2)cc1OC (centres undefined) | . | 104* | . | .
O=C1/C(=C\Nc2cc(Cl)ccc2O)CCc2ccccc21 | . | 0 | . | .
N#C/C(=C\c1ccc(O)c(O)c1)S(=O)(=O)c1ccccc1 | 82* | 11 | 0.3 | -8
Cn1c(CN2CCCCC2)nc2cc(NC(=O)c3cccc(Br)c3)ccc21 | 59* | . | 1.4 | -4
O=C(O)c1cc(-c2cccs2)nc2ccccc12 | . | 92* | . | .
C/C(=N\NC(=O)c1ccco1)c1ccc(N)cc1 | . | -3 | . | .
O=C(Nc1ccc2oc(-c3ccccc3Cl)nc2c1)c1ncn[nH]1 | 14 | -2 | 2* | 19
C=CCOc1ccc(/C=C2/C(=O)NN(c3ccc(C(=O)OCC)cc3)C2=O)cc1OC | . | 60* | . | .
CCN(CC)CCCN1CC(O)=C(c2nc3ccccc3s2)C1=N | -3 | . | 2.2* | 1
O=C(N/C=N/OCc1ccc(Cl)cc1Cl)NOCc1ncc(C(F)(F)F)cc1Cl | 46 | . | 2* | -5
Cc1ccc(C)c(Nc2ncnc3nc[nH]c23)c1 | -8 | -2 | 2.4* | -1
SMILES | Mac1 fbg inh | HePTP inh | PLAP act | Mac1 fbg enh
O=C(N/N=C/c1c(F)cccc1Cl)c1ccc(O)cc1O | . | -1 | . | .
CCC1(C)CC(CC(=O)O)(c2ccccc2OC)CCO1 (centres undefined) | -13 | 5 | 1.1 | -3
Cc1ccc(O)c(NC(=O)c2cc3nc(-c4ccccc4)cc(C)n3n2)c1 | . | 16 | . | .
Cc1c(C#N)c(N)c(C(=O)c2ccccc2)n1-c1ccccc1 | . | 70* | . | .
COC(=O)c1ccc(NC(=O)COc2c(C)cccc2C)cc1 | . | -4 | . | .
Cc1n[nH]c(C)c1Sc1ccccc1N=Cc1cc(Cl)cc([N+](=O)[O-])c1O | 57* | -2 | 1 | -6
COc1ccc(NC(=S)NC(NC(=O)c2ccc(Cl)cc2Cl)C(Cl)(Cl)Cl)c([N+](=O)[O-])c1 (centres undefined) | 83* | . | 1 | -3
CCn1c(SCC(=O)c2ccc3c(c2)Cc2ccccc2-3)nnc1-c1ccc(N)cc1 | 1 | . | 1 | 92*
CCOC(=O)c1c2n(c3c(NCc4ccccc4)ncnc13)CCCC2 | 15 | 6 | 2.5* | -2
COc1cccc(NC(=S)NNC(=O)C(C)n2nc(C)c([N+](=O)[O-])c2C)c1 (centres undefined) | . | . | 2.1* | .
C=CCNC(=O)c1onc(CSc2ccc(F)cc2)c1C(=O)O | . | . | 1 | .
COc1ccc(NC(=O)COc2ccc(C)cc2C)c([N+](=O)[O-])c1 | . | -6 | . | .
Cc1ccc2nc(N3C(=O)C(O)=C(C(=O)c4ccco4)C3c3cccs3)sc2c1 (centres undefined) | 52* | . | 1.2 | -6
Cc1cc(C(=O)CSc2nc3ccc(Cl)cc3[nH]2)c(C)n1C | 13 | -4 | 2.1* | 8
CCC(CO)[n+]1c(C)cc(/C=C2\Sc3ccccc3N2Cc2ccccc2)cc1C (centres undefined) | 103* | . | . | -7
c1ccc2c(c1)CCN(c1ncnc3nc[nH]c13)C2 | -1 | 0 | 1.5 | -1
Nc1ccc(-c2ccc(N3C(=O)c4cccc5c(C(=O)c6ccccc6)ccc(c45)C3=O)cc2)cc1 | . | -1 | . | .
COc1cc2nc(NCCN3CCOCC3)n3nc(-c4ccccc4)nc3c2cc1OC | . | 9 | . | .
CCOC(=O)c1ccc(NC(=O)c2ccc(C)c(S(=O)(=O)N3CCOCC3)c2)cc1 | 84* | 9 | 1.6 | -8
O=C(N/N=C/c1ccc(Cl)c(Cl)c1)C1CC(=O)N(c2ccccc2)C1 (centres undefined) | . | 4 | . | .
OCCN=Cc1ccc(Cl)cc1Cl | . | -10 | . | .
Cc1c(NS(=O)(=O)c2ccc(F)cc2)cccc1[N+](=O)[O-] | . | -6 | . | .
c1ccc2c(c1)OCC(CNc1ncnc3sccc13)O2 (centres undefined) | 100* | . | . | -8
Cc1ccc(NC(=O)COc2ccc3ccccc3c2)c(C)c1 | . | 4 | . | .
O=C(N/N=C/C=C/c1ccccc1)c1n[nH]c2c1CCC2 | 8 | . | 2.4* | -4
SMILES | Mac1 fbg inh | HePTP inh | PLAP act | Mac1 fbg enh
CCc1ccc(S(=O)(=O)Nc2ccc(NC(C)=O)cc2)cc1 | . | 103* | . | .
O=C(N/N=C\C=C\c1ccco1)c1ccc(Br)cc1 | . | 21 | . | .
CCN(CCNC(=O)C1CCN(Cc2nc(-c3ccc(Cl)cc3)oc2C)CC1)c1ccccc1 | 19 | 8 | 1.9 | -3
N#C/C(=C(/O)CSc1ccccc1C(=O)O)c1nc2ccccc2s1 | -11 | . | 1.1 | -5
O=C(c1ccc2nc(N3CCOCC3)sc2c1)N1CCC(Cc2ccccc2)CC1 | 24 | . | 1.6 | -6
COc1ccc(-c2nn(CN3CCOCC3)c(=S)o2)cc1 | . | 3 | . | .
COc1cccc(CNCCc2c[nH]c3ccccc23)c1OCc1ccccc1 | 60* | . | . | 1
Cc1c(NC(=O)C(C)Sc2nnc(-c3ccccc3)o2)c(=O)n(-c2ccccc2)n1C (centres undefined) | -5 | 9 | 2.1* | -4
CCOC(=O)C1=C(CSc2nc3ccccc3s2)NC(=O)NC1c1ccc(OC)cc1 (centres undefined) | . | . | 1.2 | .
CCc1nc2nc(C)cc(Nc3cccc(C(F)(F)F)c3)n2n1 | -24 | -10 | 2.4* | -6
COCCNC(=O)Cn1nc(C(F)(F)F)cc1C | -6 | 0 | 1 | -6
Cc1nn(Cc2ccccc2Cl)c(C)c1C(=O)Nc1nnc(C2CC2)s1 | 12 | 9 | 1.2 | 54*
CCCC(=O)c1ccc(N2CCN(C(=O)c3cccc(F)c3)CC2)c(F)c1 | . | 2 | . | .
Cc1ccc(SCc2[nH]nc3c2C2(C(=O)Nc4ccc(F)cc42)C(C#N)=C(N)O3)cc1 (centres undefined) | -9 | . | 2* | -1
